Inconclusive results are not listed. Activity calls are given as the source filed them. Unless noted, calls come from the whole dose curve; as a rule, active = well fitted curve in either direction with a large enough effect (not every such curve was filed as active); inconclusive = small, poorly fitted or top-dose-only effect, or another doubt; inactive = flat fitted curve, though single readings scatter. Residues, ends and D or L forms follow the SMILES beside them.
Columns and labels:
[1] = molecular target: Lysosomal acid glucosylceramidase (Homo sapiens) (UniProt P04062); assay: Glucocerebrosidase-p2 (AID 348; in the data active = potency below about 10 µM; note: potency is the fitted concentration of half-maximal effect); details: purified GBA, blue fluorogenic substrate, 40 min
In short: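 Normal human glucocerebrosidase (0.2 nM) with blue fluorogenic substrate (80 uM final) in citrate/phosphate pH 5.9 with 10mM sodium taurocholate, 0.01% tween-20; 40 min RT, NaOH/glycine stop; fluorescence Ex 365/Em 440; AC50 from a titration from 0.6 nM upwards.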

[2] = AP1 Signaling Pathway (AID 357); details: ME-180 AP-1-bla reporter, EGF-induced, beta-lactamase ratio, 5 h; at 7.69 µM (top of the series) unless noted;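 note: ME-180 reporter cells stimulated with EGF at its EC50 level; % is set by controls: 0 for no effect and ±100 for the full control effect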
In short: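 AP-1-bla ME-180 cells, Opti-MEM + 0.5% dialyzed FBS, plated overnight 37 °C. Cpd titration + EC50 EGF, 5 h 37 °C. CCF4 2.5 h RT; ex 405, em 460/530 ratio → %activity, AC50.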

[3] = molecular target: Cytochrome P450 1A2 (Homo sapiens) (UniProt P05177); assay: p450-cyp1a2 (AID 410; calls by dose curve;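 note: -100% = full effect of reference inhibitor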); details: recombinant CYP1A2, luciferin-ME demethylation, luminescence; series mostly up to 11.4 µM
In short: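 20nM CYP1A2, 100uM Luciferin-ME (=Km), 100mM KPO4; cpd 10 min RT; +NADPH regen, 60 min RT; stop/detect 20 min; luminescence. Normalized to furafylline 57 uM = full inhibition.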

[4] = NFAT Signaling Pathway (AID 444); details: Jurkat NFAT-bla M1, carbachol, beta-lactamase ratio, 5 h; at 7.69 µM (top of the series) unless noted;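 note: carbachol stimulus at about its EC50 of 1 µM final; % is set by controls: 0 for no effect and ±100 for the full control effect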
In short: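 Read-out: CCF4 FRET ratio (460 nm/530 nm) after 1 h RT dye loading, used for %activity and AC50 from titration series. Cells: Jurkat NFAT-β-lactamase/M1 line, treated with compound plus 1 uM carbachol for 5 h, 37 °C.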

[5] = Stat Signaling Pathway (AID 446); details: ME-180 (cervical carcinoma) SIE beta-lactamase reporter, IL-6 stimulated, 5 h; at 7.69 µM (top of the series) unless noted;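 note: ME-180 cervical cancer cells given 40 pM IL-6 alongside compound; SIE-controlled beta-lactamase reporter measured as 460/530 nm FRET emission ratio; % is set by controls: 0 for no effect and ±100 for the full control effect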
In short: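 FRET read-out (405 nm excitation, 460/530 nm emission) of a beta-lactamase reporter under a STAT-inducible element in ME-180 cervical carcinoma cells. Cells with compound receive 40 pM IL-6 for 5 h. Values are normalised to AC90 stimulation and AC90 JAK-inhibitor controls.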

[6] = molecular target: Glucocorticoid receptor (Homo sapiens) (UniProt P04150); assay: GR-GFP Redistribution (AID 450;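 active = compounds whose dose series gives a full or clear partial fitted curve of increased nuclear translocation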; note: potency is the fitted concentration of half-maximal effect); details: U2OS GR-GFP nuclear translocation, laser cytometry, 2 h
[7] = molecular target: Glucocorticoid receptor (Homo sapiens) (UniProt P04150); assay: GR-EFC Redistribution (AID 451; calls by dose curve; note: potency is the fitted concentration of half-maximal effect); details: CHO-K1 GR-EFC translocation, beta-gal luminescence, 2 h
In short: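 Translocation of GR-ED fusion to nuclear EA restores b-gal, read by luminescence after 1 h room-temperature detection. Engineered CHO-K1 biosensor cells, 1,000/well, exposed 2 h at 37 C to titrations up to 46 uM final.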

[8] = molecular target: Mitogen-activated protein kinase 10 (Mus musculus) (UniProt Q61831); assay: JNK3 AlphaScreen Assay (AID 530); details: JNK3 lysate, c-Jun phosphorylation; series mostly up to 11.4 µM;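 note: kinase came from lysate of stimulated human HepG2 cells; signal reports phosphorylation of biotinylated GST-cJun 1-79 at Ser73 with 10 µM ATP; % is set by controls: 0 for no effect and ±100 for the full control effect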
In short: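 Kinase buffer: 20 mM Tris-HCl pH 7.6, 10 mM MgCl2, 1 mM DTT, 0.1 mM Na3VO4, 0.01% Tween-20; ATP 10 uM. Substrate biotin-GST-cJun(1-79), enzyme from activated HepG2 lysates. Detection by Ser73 phospho-antibody AlphaScreen.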

[9] = molecular target: 3',5'-cyclic-AMP phosphodiesterase 4B (Homo sapiens) (UniProt Q07343); assay: qHTS Assay for Inhibitors of PDE-IV (AID 607; active = well fitted activation curve with a large enough effect in the main read-out, with a control signal flat, not every such curve was filed as active; note: % of control where 0% means no effect); details: HEK293 ACTOne CNG channel cells, membrane potential fluorescence; series mostly up to 22.9 µM
In short: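 Cell-based read-out of cAMP via a modified cyclic nucleotide-gated channel and membrane potential dye (535/590 nm) in HEK293 cells expressing PDE4 endogenously. Compounds tested up to 22.9 uM final; 100 uM RO 20-1724 reference.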

Sequence of Lysosomal acid glucosylceramidase (Homo sapiens) (P04062 whole entry, looked up): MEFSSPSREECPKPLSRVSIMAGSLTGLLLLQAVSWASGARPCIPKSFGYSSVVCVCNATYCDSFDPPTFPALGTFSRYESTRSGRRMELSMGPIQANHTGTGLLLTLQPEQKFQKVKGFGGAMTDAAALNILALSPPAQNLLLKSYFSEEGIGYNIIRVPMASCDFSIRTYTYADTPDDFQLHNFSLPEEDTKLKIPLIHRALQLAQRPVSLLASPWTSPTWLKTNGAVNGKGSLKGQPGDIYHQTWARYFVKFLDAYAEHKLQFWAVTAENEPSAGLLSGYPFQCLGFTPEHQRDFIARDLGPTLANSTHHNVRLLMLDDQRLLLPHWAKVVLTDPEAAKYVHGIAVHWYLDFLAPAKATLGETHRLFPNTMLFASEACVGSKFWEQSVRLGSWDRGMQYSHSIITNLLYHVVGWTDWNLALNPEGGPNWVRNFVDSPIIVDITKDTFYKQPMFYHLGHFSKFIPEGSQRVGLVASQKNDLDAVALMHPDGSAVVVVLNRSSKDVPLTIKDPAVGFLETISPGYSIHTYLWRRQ
Sequence of Cytochrome P450 1A2 (Homo sapiens) (P05177 whole entry, looked up): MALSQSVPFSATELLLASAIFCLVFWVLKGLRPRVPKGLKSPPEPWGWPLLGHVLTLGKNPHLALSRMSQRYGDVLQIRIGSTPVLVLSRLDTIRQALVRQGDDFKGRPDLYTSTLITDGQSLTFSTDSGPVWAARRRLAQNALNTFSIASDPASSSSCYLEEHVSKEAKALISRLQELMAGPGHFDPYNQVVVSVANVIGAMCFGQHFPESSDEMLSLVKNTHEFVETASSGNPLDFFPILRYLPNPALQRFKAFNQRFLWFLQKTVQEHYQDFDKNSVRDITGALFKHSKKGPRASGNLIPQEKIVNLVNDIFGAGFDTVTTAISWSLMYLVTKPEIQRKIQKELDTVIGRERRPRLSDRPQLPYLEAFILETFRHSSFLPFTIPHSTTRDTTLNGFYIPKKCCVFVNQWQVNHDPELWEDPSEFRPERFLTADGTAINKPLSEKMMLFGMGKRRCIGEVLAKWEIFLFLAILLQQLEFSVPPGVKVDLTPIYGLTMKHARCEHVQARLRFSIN
Sequence of Glucocorticoid receptor (Homo sapiens) (P04150 whole entry, looked up, the tested form may be a part): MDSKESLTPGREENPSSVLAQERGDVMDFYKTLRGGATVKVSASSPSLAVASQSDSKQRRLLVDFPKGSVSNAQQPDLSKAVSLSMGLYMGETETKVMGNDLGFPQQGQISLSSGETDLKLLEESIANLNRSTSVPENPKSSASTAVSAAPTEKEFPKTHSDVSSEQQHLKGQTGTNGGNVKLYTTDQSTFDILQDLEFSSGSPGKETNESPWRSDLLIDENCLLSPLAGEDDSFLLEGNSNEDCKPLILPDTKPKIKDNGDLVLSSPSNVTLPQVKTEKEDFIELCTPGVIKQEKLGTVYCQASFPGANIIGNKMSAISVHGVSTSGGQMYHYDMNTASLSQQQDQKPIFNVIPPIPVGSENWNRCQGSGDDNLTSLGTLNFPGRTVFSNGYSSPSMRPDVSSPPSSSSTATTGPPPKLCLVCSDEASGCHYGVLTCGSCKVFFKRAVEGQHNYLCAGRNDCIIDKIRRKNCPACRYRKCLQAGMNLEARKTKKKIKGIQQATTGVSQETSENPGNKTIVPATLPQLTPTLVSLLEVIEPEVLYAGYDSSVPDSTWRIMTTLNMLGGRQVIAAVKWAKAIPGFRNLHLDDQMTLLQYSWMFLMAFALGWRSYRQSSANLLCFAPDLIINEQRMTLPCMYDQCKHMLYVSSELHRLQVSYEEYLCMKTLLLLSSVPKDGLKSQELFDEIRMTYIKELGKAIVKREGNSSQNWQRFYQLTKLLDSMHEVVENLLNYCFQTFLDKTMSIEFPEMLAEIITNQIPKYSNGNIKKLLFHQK
Sequence of 3',5'-cyclic-AMP phosphodiesterase 4B (Homo sapiens) (Q07343 whole entry, looked up): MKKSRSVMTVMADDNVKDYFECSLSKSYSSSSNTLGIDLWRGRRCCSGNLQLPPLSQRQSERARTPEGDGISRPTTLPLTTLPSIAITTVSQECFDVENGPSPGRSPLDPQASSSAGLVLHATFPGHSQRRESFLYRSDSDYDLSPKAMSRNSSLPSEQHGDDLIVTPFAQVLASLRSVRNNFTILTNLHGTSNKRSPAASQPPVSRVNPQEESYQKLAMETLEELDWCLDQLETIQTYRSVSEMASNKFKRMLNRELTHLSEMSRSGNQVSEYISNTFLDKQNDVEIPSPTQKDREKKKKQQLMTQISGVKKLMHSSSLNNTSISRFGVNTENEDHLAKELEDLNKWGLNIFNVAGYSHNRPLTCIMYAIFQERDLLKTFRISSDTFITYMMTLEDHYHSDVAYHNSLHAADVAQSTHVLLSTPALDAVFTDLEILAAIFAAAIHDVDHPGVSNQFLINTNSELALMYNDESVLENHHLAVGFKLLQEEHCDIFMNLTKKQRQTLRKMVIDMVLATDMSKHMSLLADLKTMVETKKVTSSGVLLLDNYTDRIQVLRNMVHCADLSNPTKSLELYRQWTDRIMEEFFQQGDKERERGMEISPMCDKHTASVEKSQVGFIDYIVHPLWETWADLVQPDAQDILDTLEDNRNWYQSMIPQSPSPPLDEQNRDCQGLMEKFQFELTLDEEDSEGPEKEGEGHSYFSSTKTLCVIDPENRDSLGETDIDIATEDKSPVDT

CC(=O)[C@@H](C)CCO[C@@]1(C)OCC[C@@H]1C
inactive: Potency [1] > 11.4 µM | activity change, negative = inhibition [2] 12.4% | Potency [3] | activity change, negative = inhibition [4] 6.23% | activity, negative = inhibition [5] 14.8% | Potency [6] > 46 µM | Potency [7] > 9.22 µM | Potency [8] | Potency [9]

NCC(=O)N[C@H](CO)C(=O)O (HELM PEPTIDE1{G.[dS]}$$$$V2.0)
inactive: Potency [1] > 11.4 µM | activity change, negative = inhibition [2] 12.3% | Potency [3] | activity change, negative = inhibition [4] -7.28% | activity, negative = inhibition [5] 10.1% | Potency [6] > 46 µM | Potency [7] > 9.22 µM | Potency [8] | Potency [9]

COc1nc(N)nc2c1ncn2[C@@H]1C[C@H](O)[C@@H](CO)O1
inactive: Potency [1] > 11.4 µM | activity change, negative = inhibition [2] 5.07% | Potency [3] | activity change, negative = inhibition [4] 4.99% | activity, negative = inhibition [5] 11.5% | Potency [6] > 46 µM | Potency [7] > 9.22 µM | Potency [8] | Potency [9]

C[C@H]1[C@H](C)OC(=O)C[C@H](O)C[C@H](O)C[C@H](O)CC[C@H](O)[C@H](O)CC(=O)C[C@H](O)[C@H](C(=O)O)[C@H](O)C[C@H](O[C@@H]2O[C@@H](C)[C@H](O)[C@@H](N)[C@@H]2O)C=CC=CC=CC=CCCC=CC=C[C@@](C)(O)[C@H]1O
inactive: Potency [1] > 11.4 µM | activity change, negative = inhibition [2] 4.16% | Potency [3] | activity change, negative = inhibition [4] 2.48% | activity, negative = inhibition [5] -6.26% | Potency [6] > 46 µM | Potency [7] > 9.22 µM | Potency [8] | Potency [9]

NC(=O)NC(=O)[C@H]1CCCC[C@@H]1C(=O)O
inactive: Potency [1] > 11.4 µM | activity change, negative = inhibition [2] 7.05% | Potency [3] | activity change, negative = inhibition [4] -5.46% | activity, negative = inhibition [5] 17.8% | Potency [6] > 46 µM | Potency [7] > 9.22 µM | Potency [8] | Potency [9]

O=C(O)c1cc(-c2ccc(-c3ccc(-c4cc(C(=O)O)c5cc(Cl)ccc5n4)cc3)cc2)nc2ccc(Cl)cc12
inactive: Potency [1] > 11.4 µM | activity change, negative = inhibition [2] -6.84% | activity change, negative = inhibition [3] -18.2% [at 2.29 µM] | activity change, negative = inhibition [4] -22% | activity, negative = inhibition [5] -13.1% | Potency [6] > 46 µM | Potency [7] > 9.22 µM | Potency [8] | Potency [9]

O=C1C=C(Nc2nc(C(=O)O)cc(=O)[nH]2)c2ccccc2C1=O
inactive: Potency [1] > 11.4 µM | activity change, negative = inhibition [2] -3.21% | activity change, negative = inhibition [3] -15.8% [at 2.29 µM] | activity change, negative = inhibition [4] 7.2% | activity, negative = inhibition [5] 1.38% | Potency [6] > 46 µM | Potency [7] > 9.22 µM | Potency [8] | Potency [9]

Clc1ccccc1C(Nc1cnccn1)Nc1cnccn1
inactive: Potency [1] > 11.4 µM | activity change, negative = inhibition [2] 8.81% | activity change, negative = inhibition [3] -18% [at 2.29 µM] | activity change, negative = inhibition [4] 6.25% | activity, negative = inhibition [5] -2.8% | Potency [6] > 46 µM | Potency [7] > 9.22 µM | Potency [8] | Potency [9]

CCn1c(CCCc2nc3c([nH]2)c(=O)n(C)c(=O)n3C)nc2c1c(=O)n(C)c(=O)n2C
inactive: Potency [1] > 11.4 µM | activity change, negative = inhibition [2] -3.01% | activity change, negative = inhibition [3] -16.7% [at 2.29 µM] | activity change, negative = inhibition [4] 6.75% | activity, negative = inhibition [5] 1.77% | Potency [6] > 46 µM | Potency [7] > 9.22 µM | Potency [8] | Potency [9]

NC(N)=Nc1ccc(-c2ccc(N=C(N)N)cc2)cc1
inactive: Potency [1] > 11.4 µM | activity change, negative = inhibition [2] 1.56% | Potency [3] | activity change, negative = inhibition [4] 4.39% | activity, negative = inhibition [5] 0.358% | Potency [6] > 46 µM | Potency [7] > 9.22 µM | Potency [8] | Potency [9]

C[C@H](CCC(=O)O)[C@H]1CC[C@]2(C)[C@@H]3C(=O)C[C@H]4C(C)(C)[C@@H](O)CC[C@]4(C)[C@H]3C(=O)C[C@@]12C
inactive: Potency [1] > 11.4 µM | activity change, negative = inhibition [2] 4.2% | Potency [3] | activity change, negative = inhibition [4] 21.4% | activity, negative = inhibition [5] 8.37% | Potency [6] > 46 µM | Potency [7] > 9.22 µM | Potency [8] | Potency [9]

C[C@H]1O[C@@H](CC(=O)O)Cc2c1c(O)c1c(O)cc(-c3cc(=O)c4c(=O)c5c(c(=O)c=4c3=O)C[C@H](CC(=O)O)O[C@@H]5C)c(O)c1c2O
inactive: Potency [1] > 11.4 µM | activity change, negative = inhibition [2] 13% | activity change, negative = inhibition [3] -29.1% [at 2.29 µM] | activity change, negative = inhibition [4] 9.83% | activity, negative = inhibition [5] -5.2% | Potency [6] > 46 µM | Potency [7] > 9.22 µM | Potency [8] | Potency [9]

C/C(=N/Nc1nc(C)cc(=O)[nH]1)C(=O)O
inactive: Potency [1] > 11.4 µM | activity change, negative = inhibition [2] 1.69% | Potency [3] | activity change, negative = inhibition [4] 1.78% | activity, negative = inhibition [5] -0.204% | Potency [6] > 46 µM | Potency [7] > 9.22 µM | Potency [8] | Potency [9]

CN1CCN(c2nc3c(c(=O)n(C)c(=O)n3C)n2C)CC1
inactive: Potency [1] > 11.4 µM | activity change, negative = inhibition [2] -1.63% | activity change, negative = inhibition [3] -16.8% [at 2.29 µM] | activity change, negative = inhibition [4] 1.71% | activity, negative = inhibition [5] -1.51% | Potency [6] > 46 µM | Potency [7] > 9.22 µM | Potency [8] | Potency [9]

CN(C)CCCNc1cc(O)c2c(c1O)C(=O)c1ccccc1C2=O
inactive: Potency [1] > 11.4 µM | activity change, negative = inhibition [2] 9.25% | activity change, negative = inhibition [3] -23.1% [at 2.29 µM] | activity change, negative = inhibition [4] 23.5% | activity, negative = inhibition [5] 26% | Potency [6] > 46 µM | Potency [7] > 9.22 µM | Potency [8] | Potency [9]

Source: PubChem BioAssay (NCATS)
